# Source: PubChem BioAssay AID493232 (The Scripps Research Institute Molecular Screening Center, 2011)
# The campaign covered roughly 1,800 compounds. About 860 (48%) were called active. Rule as the data show it: active = inhibition above about 17%; inactive = the rest. The set was probably picked from earlier hits. Not all results are given here.
# Experiment: CHO-K1 parental line HTRF response – cell-based, counter-screen for OX1R antagonist project (AID 493232);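 also: 0% = agonist challenge with vehicle and 100% = vehicle alone without agonist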
# Conditions: parental CHO-K1 cells, HTRF counterscreen; at 6.6 µM; active compounds read high
row,Structure (SMILES),inhibition
1,O=C(NCc1ccco1)C1CCCN(S(=O)(=O)c2cccc3nonc23)C1 (stereo unspecified),19.7% (active)
2,COc1ccc(N(C)C(=O)CCS(=O)(=O)c2cccc3nsnc23)cc1,56% (active)
3,C=CCn1c(SCC(=O)Nc2nc3ccccc3s2)nnc1-c1ccccc1O,-0.28% (inactive)
4,COc1ccc(CCNC(=O)/C(C#N)=C2\N=C(NC(=O)c3cccs3)c3ccccc32)cc1,24% (active)
5,COc1cccc(C(=O)NC(=O)Nc2nc(C)cc(C(F)(F)F)n2)c1,0.24% (inactive)
6,O=C(N/N=C/c1c(Cl)[nH]c2ccccc12)c1sc2ccccc2c1Cl,16% (inactive)
7,CCn1c(SCC(=O)c2ccc3ccccc3c2)nnc1-c1cccs1,7.75% (inactive)
8,Cc1cc(C(=O)NC2CCCc3c2cnn3-c2cccc(C)c2C)c(C)o1 (stereo unspecified),9.36% (inactive)
9,CCOc1cc(/C=C(\C#N)c2nc(-c3cccs3)c(NC(C)=O)s2)ccc1O,2.21% (inactive)
10,CC(C)CC[n+]1ccn(C2=C([O-])c3ccccc3C(=O)/C2=N\S(=O)(=O)c2ccccc2)c1,100% (active)
11,Nc1ccc2nc3c(=O)[nH]c(=S)[nH]c3nc2c1,77% (active)
12,CCOc1ccc(NC(=O)CCS(=O)(=O)c2cccc3nsnc23)cc1,35.3% (active)
13,O=C(c1ccncc1)c1ccc([N+](=O)[O-])cc1,68.8% (active)
14,COc1ccc(N2CC(C(=O)NCCN3C(=O)S/C(=C\c4cccnc4)C3=O)CC2=O)c(OC)c1 (stereo unspecified),56.9% (active)
15,O=C(NC(Cc1c[nH]c2ccccc12)C(=O)N/N=C/c1ccc(Br)cc1)c1cccs1 (stereo unspecified),3.77% (inactive)
16,Cc1cc(C)cc(NC(=O)C2CCCN2S(=O)(=O)c2cccc3cccnc23)c1 (stereo unspecified),-5.63% (inactive)
17,CN1CCN(/N=C/c2ccc(-c3ccc([N+](=O)[O-])cc3)o2)CC1,34% (active)
18,COc1ccc2[nH]c(=O)c(CNc3ccc(C)c(C)c3)cc2c1,33.7% (active)
19,COc1cc2ccccc2cc1C(=O)Nc1ccc(N2CCOCC2)cc1,16.2% (inactive)
20,Cc1cccc(NS(=O)(=O)c2cccc(C(=O)NNC(=O)c3ccccc3O)c2)c1,4.72% (inactive)
21,CCn1c(=N)c(C(=O)NCCCOC)cc2c(=O)n3cccc(C)c3nc21,83.9% (active)
22,N#CC(=C1SC=CS1)c1nc(-c2ccccc2)cs1,14.8% (inactive)

row,Structure (SMILES),inhibition
1,COc1ccc2oc(=O)c(C(=O)NCc3ccccn3)cc2c1,47.5% (active)
2,O=C(Nc1nnc(-c2ccccc2)o1)c1cc(-c2cccs2)nc2ccccc12,-1.4% (inactive)
3,N#Cc1nc(-c2cccc3ccccc23)oc1N,-17.8% (inactive)
4,CC(C)(C)NC(=O)Cn1cnc2cc([N+](=O)[O-])ccc2c1=O,73.7% (active)
5,CC(C)(C)NC(=O)CN(C(=O)c1csnn1)c1ccccc1-c1ccccc1,1.93% (inactive)
6,COc1cc(OC)c(NC(=O)c2ccc(Br)o2)cc1Cl,8.45% (inactive)
7,Cc1ccc([C@@H]2CC=C(C(=O)O)[C@H](c3cccc(Cl)c3)N2S(=O)(=O)c2ccc(C)cc2)cc1,4.59% (inactive)
8,COC(=O)c1sccc1NC(=O)CSc1ccccc1NS(=O)(=O)c1cc(Cl)ccc1Cl,12.9% (inactive)
9,CCn1c(O)c(N=NC2=NC(=O)CS2)c2cc(C)ccc21,21.8% (active)
10,CC(=O)Oc1ccc(C(C)=O)c2c1OCCO2,0.1% (inactive)
11,COC(=O)CNC(=O)c1ccc2c(c1)S(=O)(=O)c1ccccc1C2=O,70.6% (active)
12,CCOc1ccc(/C=C/C(=O)OCC(=O)c2ccccc2OC)cc1OC,7.57% (inactive)
13,Cn1c(N)c(C(=O)COC(=O)c2ccc3ccccc3c2)c(=O)n(C)c1=O,9.11% (inactive)
14,O=C(N/N=C/c1sc(N2CCCCC2)nc1-c1cccs1)c1cccnc1,6.55% (inactive)
15,S=c1[nH]nc(-c2cc(-c3ccccc3)n[nH]2)n1/N=C/c1c2ccccc2cc2ccccc12,6.53% (inactive)
16,C[n+]1ccccc1C1CCCC/C1=N\Nc1ccc([N+](=O)[O-])cc1[N+](=O)[O-] (stereo unspecified),9.46% (inactive)
17,Cc1cccc(NC(=O)Nc2cccc(Oc3c(F)c(F)c(F)c(F)c3F)c2)c1,14.7% (inactive)
18,Cc1ccccc1S(=O)(=O)N1[C@@H](c2cccc(Cl)c2)C(C(=O)O)=CC[C@H]1c1ccc(Cl)cc1,12.8% (inactive)
19,O=C(Nc1cccc2cccnc12)c1cccc(N2C(=O)CCC2=O)c1,8.23% (inactive)
20,CC(NC(=O)c1cccc2ccccc12)c1ccc2c(c1)CCCC2 (stereo unspecified),9.37% (inactive)
21,c1ccc(-c2nc(NCc3ccco3)c3ccccc3n2)cc1,8.16% (inactive)
22,Cc1c(/C=N\NC(=O)c2cc3ccccc3o2)c2ccccc2n1C,12.8% (inactive)

row,Structure (SMILES),inhibition
1,O=C(O)CCC(=O)Nc1nc2ccc([N+](=O)[O-])cc2s1,47.7% (active)
2,Cn1cnnc1Sc1ccc(S(C)(=O)=O)cc1[N+](=O)[O-],50.5% (active)
3,N#C/C(=C1\CCCN1)c1nc(-c2ccccc2)cs1,10.3% (inactive)
4,Cc1cc(=O)oc(C)c1C(=O)NCCN(C)Cc1ccccc1,4.29% (inactive)
5,CC(=O)Nc1ccc(Nc2c([N+](=O)[O-])cc(S(C)(=O)=O)cc2[N+](=O)[O-])cc1,71% (active)
6,CN(C(=O)CSc1nnc(-c2n[nH]c3ccccc23)o1)c1ccccc1,-4.39% (inactive)
7,O=C(/C=C/c1ccco1)Nc1cccc(-c2nc3ccccc3[nH]2)c1,20.4% (active)
8,CCC(=O)N(C)C(c1ccccc1Cl)c1nnnn1-c1c(C)cccc1C (stereo unspecified),0.65% (inactive)
9,O=C(Nc1ccc2sc3ccccc3c(=O)c2c1)c1ccccc1Cl,-3.67% (inactive)
10,Nc1[nH][nH]c(=O)c1N=Nc1ccc2c(c1)OCO2,52.9% (active)
11,COc1cc(C(=S)N2CCOCC2)cc(OC)c1OC(=O)c1ccc([N+](=O)[O-])cc1[N+](=O)[O-],8.29% (inactive)
12,CCOc1ccc(CCNC(=O)C(CC)n2nc(C)n3c(cc4sccc43)c2=O)cc1OCC (stereo unspecified),7.91% (inactive)
13,COc1cccc(/C=N/Nc2cc(C)nc(-c3ccccc3O)n2)c1O,15.3% (inactive)
14,O=C(OC1CCOC1=O)c1ccc(-c2nc3ccccc3s2)s1 (stereo unspecified),28.1% (active)
15,CC(=O)N/N=C/c1cc2c(cc1[N+](=O)[O-])OCO2,60.3% (active)
16,COc1ccc2sc(-c3ccc(N(C)C)cc3)c(C#CCO)c2c1,14.2% (inactive)
17,COc1cccc(/C=N/NC(=O)c2[nH]nc3c2CCc2ccccc2-3)c1O,-15.5% (inactive)
18,COC(=O)N/N=C/c1c[n+]([O-])c2ccccc2[n+]1[O-],97.3% (active)
19,CCn1c(C)nc2c1C(=O)c1ccccc1C2=O,97.1% (active)
20,Cc1ccc(Nc2nc(CSc3nnnn3-c3ccccc3)cc(=O)[nH]2)cc1,1.23% (inactive)
21,O=C(Oc1ccccc1C(=S)N1CCCCC1)c1cc([N+](=O)[O-])cc([N+](=O)[O-])c1,56.2% (active)
22,COc1ccc(S(=O)(=O)NC(C)c2ccccc2)cc1C(=O)N1CCCCC1 (stereo unspecified),-4.56% (inactive)

row,Structure (SMILES),inhibition
1,Nc1nc(-c2sc3nc4c(cc3c2N)CCCC4)nc(N2CCOCC2)n1,16.2% (inactive)
2,COCCNC(=O)Nc1ccc2nc(-c3ccco3)c(-c3ccco3)nc2c1,48.3% (active)
3,COCCCNC(=S)NC(=O)c1ccc([N+](=O)[O-])cc1,29.9% (active)
4,COc1ccccc1N1CC(C(=O)Nc2ccc(S(=O)(=O)N3CCOCC3)cc2)CC1=O (stereo unspecified),8.11% (inactive)
5,O=C(Nc1nnc(C2=COCCO2)o1)c1ccc([N+](=O)[O-])s1,52.2% (active)
6,Nc1nc(COC(=O)CCC(=O)c2ccc(Cl)cc2)nc(Nc2ccccc2)n1,-0.94% (inactive)
7,NS(=O)(=O)c1ccc(CCNC(=O)c2ccc([N+](=O)[O-])cc2[N+](=O)[O-])cc1,76.4% (active)
8,C/C(N)=C(/C#N)C(=O)COC(=O)c1cc(-c2ccc(C)cc2)nc2ccccc12,6.3% (inactive)
9,O=C(CN1C(=O)c2cccc3cccc(c23)C1=O)N1CCCCC1,50% (active)
10,Cc1cccn2c(=O)c3cc(C#N)c(=NC(=O)c4cccnc4)n(CC4CCCO4)c3nc12 (stereo unspecified),46.1% (active)
11,COc1ccc(CCn2c(NCCCN3CCOCC3)nc3c2c(=O)[nH]c(=O)n3C)cc1,-0.46% (inactive)
12,Cc1oc2c(c1C(=O)N1CCOCC1)C(=O)c1ccccc1C2=O,104% (active)
13,O=C(Cc1ccccc1)N1CCN(S(=O)(=O)c2ccc([N+](=O)[O-])cc2)CC1,28.9% (active)
14,Cc1ccc2c(c1)nnc1nnc(SCC(=O)O)n12,113% (active)
15,O=C(Nc1ccccc1Cl)/C(Cl)=C(\Cl)S(=O)c1ccccc1 (stereo unspecified),-27.6% (inactive)
16,CSCCC(NC(=O)c1cc([N+](=O)[O-])cc([N+](=O)[O-])c1)c1nc2ccccc2[nH]1 (stereo unspecified),24.7% (active)
17,COc1cccc(N=c2oc3c(C)ncc(CO)c3cc2C(N)=O)c1,51.5% (active)
18,CC(=O)c1cccc(NC(=O)C2CCCN2S(=O)(=O)c2cccc3nsnc23)c1 (stereo unspecified),33% (active)
19,Cc1cc(-c2ccc(C)c(S(=O)(=O)NC(C)Cc3ccco3)c2)on1 (stereo unspecified),-2.9% (inactive)
20,COc1cccc(/C=C/c2ccc3ccccc3n2)c1OC(C)=O,11.5% (inactive)
